About 79,000 compounds went through this panel and 15% of them were active in at least one assay; those are over-represented in the sample as a whole. No stated cut-off is given here; in the data, active means growth inhibition above about 70%; inactive means the rest. Where a SMILES comes first, the peptide text is derived from it. The star is where a group is joined. Cbz = O=C(OCc1ccccc1)*
Experiments:
[1] = NCI Yeast Anticancer Drug Screen. Data for the rad50 strain (AID 155);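 further: 0% = growth of vehicle-only cultures of the same strain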; settings: S. cerevisiae rad50 strain growth inhibition, hits give high values; at 50.0 µM unless noted
Procedure, shortened: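 Relative growth inhibition (compound vs vehicle) was measured in yeast with a defined repair-gene alteration.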

[2] = NCI Yeast Anticancer Drug Screen. Data for the mec2-1 strain (AID 157); settings: S. cerevisiae mec2-1 strain, hits give high values; at 50.0 µM unless noted
Procedure, shortened: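 Each compound was tested on mec2-1 yeast, a strain altered in DNA damage repair or cell cycle control. Growth inhibition is reported relative to vehicle.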

[3] = NCI Yeast Anticancer Drug Screen. Data for the sgs1 mgt1 strain (AID 161);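 further: 0% = growth of cultures given vehicle only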; settings: S. cerevisiae sgs1 mgt1 strain, hits give high values; at 50.0 µM unless noted
Procedure, shortened: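 Genetically altered yeast, compound exposure, growth inhibition relative to vehicle.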

[4] = NCI Yeast Anticancer Drug Screen. Data for the cln2 rad14 strain (AID 165);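 further: 0% = growth equal to vehicle treated cultures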; settings: S. cerevisiae cln2 rad14 strain, hits give high values; at 50.0 µM unless noted
Procedure, shortened: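 Test compounds were added to cln2 rad14 yeast cultures; inhibition of growth was then determined by comparison with vehicle treatment.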

[5] = NCI Yeast Anticancer Drug Screen. Data for the bub3 strain (AID 167); settings: S. cerevisiae bub3 mutant strain, hits give high values; at 50.0 µM unless noted
Procedure, shortened: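 Screening used yeast with an engineered genetic alteration affecting cell cycle control. Compound-exposed cultures were compared with vehicle cultures, and reduced growth was taken as inhibition.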

[6] = NCI Yeast Anticancer Drug Screen. Data for the mlh1 rad18 strain (AID 175); settings: S. cerevisiae mlh1 rad18 strain growth inhibition, hits give high values; at 50.0 µM unless noted
Procedure, shortened: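 Inhibition values reflect reduced growth of mutant yeast versus vehicle-treated controls following compound exposure; the mutations affect DNA damage repair.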

Measured: growth inhibition

O=C(O)c1ccc(Cl)o1
inactive: [1] 7.7% | [2] -3.6% | [3] -23.1% | [4] -1.05% | [5] 10.1% | [6] 5.6%

Cc1ccc([N+](=O)[O-])cc1NC(=O)Oc1ccc(Cl)cc1Cl
inactive: [1] -5% | [2] 8.55% | [3] -10.9% | [4] 1% | [5] 2.5% | [6] -13.3%

c1ccc2cnncc2c1
inactive: [1] 0.35% | [2] -0.55% | [3] -11.8% | [4] 4.35% | [5] 11.7% | [6] 0.25%

CC1(c2nc3ccccc3[nH]2)CCC(C(N)=O)C(C)(C)O1 (configuration not stated)
inactive: [1] 1.5% | [2] -13.2% | [3] -19.8% | [4] -2.55% | [5] -16.9% | [6] -10.6%

COc1cccc(N2C(=O)C3c4[nH]c5ccc(C)cc5c4C4CCC(C)CC4C3C2=O)c1 (configuration not stated)
inactive: [1] -10.7% | [2] -27.4% | [3] -29.1% | [4] -6.5% | [5] -23.1% | [6] -13.4%

O=c1[nH][nH]c2ccccc12
inactive: [1] 23.1% | [2] -11.3% | [3] 13.1% | [4] 13.9% | [5] 8.9% | [6] 12.2%

NC(=O)CCCO
inactive: [1] 6.1% | [2] -2.65% | [3] -3.25% | [4] 6.6% | [5] 3.25% | [6] 2.4%

Cc1ccc(S(=O)(=O)OC2CCN(C)CC2)cc1
inactive: [1] 36.5% | [2] 6.75% | [3] 15.8% | [4] 9.6% | [5] 43.2% | [6] 30.1%

CCSC1C(O)C(CO)OC1n1cnc2c(=S)nc[nH]c21 (configuration not stated)
inactive: [1] -3.65% | [2] -28.7% | [3] -2% | [4] 2.6% | [5] 5% | [6] 0.2%

COc1ccc2nc3cc(Cl)ccc3c(SCC(=O)Nc3ccccc3-c3ccccc3NC(=O)CSc3c4ccc(Cl)cc4nc4ccc(OC)cc34)c2c1
inactive: [1] -0.1% | [2] -2.9% | [3] -3.05% | [4] 22.9% | [5] 2.5% | [6] 7.8%

COC(=O)/C(C#N)=N/O
inactive: [1] 16.6% | [2] -39.1% | [3] -22.8% | [4] 8.4% | [5] -7.7% | [6] -21.6%

CCOC(=O)C(Sc1ccc(C)cc1)C(Sc1ccc(C)cc1)C(=O)OCC (configuration not stated)
inactive: [1] 0.6% | [2] -6.6% | [3] 11.2% | [4] -17.3% | [5] -0.3% | [6] -0.75%

O=C(CCl)NNC1=Nc2ccc(Cl)cc2SC1
inactive: [1] -2.2% | [2] -3.65% | [3] 8.55% | [4] 0.6% | [5] 5.8% | [6] 11.2%

COc1ccc(/C=C2\N=C(c3ccc([N+](=O)[O-])cc3)OC2=O)cc1OC
inactive: [1] -5.35% | [2] -2.75% | [3] -14.8% | [4] -15.5% | [5] 0.25% | [6] -17.1%

Cn1c2ccc3cc2c(=S)c2cc(ccc21)OCCOCCOCCOCCOCCO3
inactive: [1] 32.1% | [2] -16% | [3] 0.65% | [4] -17% | [5] -13.3% | [6] 9.85%

Cc1ccc(-c2c3ccccc3cc3ccccc23)c(C)c1
inactive: [1] 24.9% | [2] -11.1% | [3] -1.5% | [4] -2.8% | [5] 5.25% | [6] 11.8%

COC(=O)C(C(=O)C(=O)Nc1ccccc1OC)c1csc(-n2nc(-c3ccccc3)cc2-c2ccccc2)n1 (configuration not stated)
inactive: [1] 0.65% | [2] -7.85% | [3] -11.2% | [4] 21.4% | [5] 52.1% | [6] 4.95%

O=C(N/N=C/c1ccc2c(c1)OCO2)c1ccccc1
inactive: [1] 12.7% | [2] -11.1% | [3] 6.25% | [4] -35.5% | [5] 1.8% | [6] 22.4%

COC(=O)N1C=NC2C3(C)C(C)=C(C)C3(C)C21C (configuration not stated)
inactive: [1] 0.35% | [2] -3.55% | [3] -4.1% | [4] -24.9% | [5] -0.4% | [6] -7.45%

CSc1nnc(CCC(=O)Nc2cc(Cl)ccc2Cl)o1
inactive: [1] 40.7% | [2] 44.8% | [3] 28.9% | [4] 15.7% | [5] 54.5% | [6] 9.05%

O=C1c2cc(F)ccc2-c2c(F)ccc(F)c21
inactive: [1] 38.1% | [2] 8.7% | [3] 27.7% | [4] 11.1% | [5] 23.6% | [6] 23.5%

O=S(=O)(Cc1nc2ccccc2[nH]1)Cc1nc2ccccc2[nH]1
inactive: [1] -3.4% | [2] 4.25% | [3] 14.8% | [4] -7.25% | [5] 4.95% | [6] 9.3%

O=C1CSC(c2ccccc2Cl)N1c1n[nH]c(=S)s1 (configuration not stated)
inactive: [1] -13.8% | [2] -17.6% | [3] -9.5% | [4] -55% | [5] -23.6% | [6] 1%

CC(=O)OCCN(CCOC(C)=O)CCOC(C)=O
inactive: [1] -8.4% | [2] -3.5% | [3] -3.4% | [4] -52.3% | [5] -3.4% | [6] 18.5%

CCCCCCCCCCCCSCCSCCCCCCCCCCCC
inactive: [1] 9.85% | [2] 15.4% | [3] 4.9% | [4] -26.8% | [5] -29.4% | [6] 1.3%

Cc1ccc(Nc2nc(N)nc3c2ncn3C2OC(CO)C(O)C2O)cc1 (configuration not stated)
inactive: [1] 25.8% | [2] 2.6% | [3] 7.85% | [4] -3.75% | [5] 18.6% | [6] 7.35%

CCOC(=O)C(N)CSC(=O)NC (configuration not stated)
inactive: [1] 24.9% | [2] -3.4% | [3] 16% | [4] 3.2% | [5] 20.9% | [6] -49.5%

CN(C)C(=S)/N=c1\ssc(=S)n1Cc1cccnc1
inactive: [1] -20.6% | [2] -14.4% | [3] 5.5% | [4] 22.9% | [5] -13.7% | [6] -62.8%

CCOC(=O)CCC(NC(=O)C(Cc1ccccc1)NC(=O)OCc1ccccc1)C(=O)OCC (stereo not drawn) (Cbz-Phe-Glu(OEt)-OEt; configuration not given here)
inactive: [1] 3.9% | [2] -2.9% | [3] -0.2% | [4] -6.25% | [5] -7.85% | [6] -59.4%

COc1cc(NC(C)=O)c2c(c1)SCC(=O)N2
inactive: [1] 3.2% | [2] -34.5% | [3] -3.7% | [4] 5.2% | [5] 24% | [6] 1.4%

CC(=O)CC(=O)N1CCc2ccccc21
inactive: [1] 3.8% | [2] -14.9% | [3] 3.8% | [4] 2.55% | [5] -19.6% | [6] 1.1%

O=c1oc(-c2ccccc2CCl)nc2ccccc12
inactive: [1] 0.95% | [2] -17.1% | [3] 15.8% | [4] 15.3% | [5] -13.8% | [6] -5.9%

CCCCC1(CC)COC(=O)N(C)C1 (configuration not stated)
inactive: [1] 10.8% | [2] 4.95% | [3] 0.65% | [4] -7.6% | [5] 18% | [6] 3%

O=C1NCC2(CCN(CCCC3(c4ccc(F)cc4)OCCO3)CC2)N1c1ccccc1
inactive: [1] -14.1% | [2] -0.05% | [3] -1.55% | [4] 1.4% | [5] 6.4% | [6] 1.55%

Cc1ccc2nc(-c3ccc(NC(=O)c4ccc(N)cc4)c(S(=O)(=O)O)c3)sc2c1
inactive: [1] 1.9% | [2] 4.7% | [3] -25.9% | [4] -22% | [5] -16.4% | [6] -8.85%

O=C1c2ccccc2CCC1c1ccccc1 (configuration not stated)
inactive: [1] -1.65% | [2] -0.7% | [3] -5.2% | [4] -1.05% | [5] -10.7% | [6] -23.4%

N/N=C1\C(=O)N(c2ccc(Cl)c(Cl)c2)C(=O)C1C(=O)Nc1ccc(Cl)c(Cl)c1 (configuration not stated)
inactive: [1] -7.35% | [2] -19.4% | [3] -20.6% | [4] -16.4% | [5] -29.6% | [6] -31.1%
